# In PubChem BioAssay (NCATS):
# Inconclusive results are not listed. A call without a number means that no potency is given here. The source made the active and inactive calls. The call rests on the fitted dose curve; in most records, active means well fitted curve in the direction sought with a large enough effect; inconclusive means small, poorly fitted or top-dose-only effect, or another doubt; inactive means no such curve, though single readings can be large; an effect the other way counts as inactive or inconclusive.
# Legend:
# [1] = biological target: Aldehyde dehydrogenase, mitochondrial (Homo sapiens) (UniProt P05091); test: qHTS for Inhibitors of the Aldehyde Dehydrogenase Family (ALDH2) Primary screen (AID 2061308); further: nearly all actives have a fitted effect of over 55% in size
# [2] = biological target: Retinaldehyde dehydrogenase 3 (Homo sapiens) (UniProt P47895); test: qHTS for Inhibitors of the Aldehyde Dehydrogenase Family (ALDH1A3) Primary screen (AID 2061315)
Structure (SMILES),Potency [1],Potency [2]
Cc1cc(C(C)Nc2ccccc2C(=O)O)c2nc(N3CCOCC3)cc(=O)n2c1 (stereo unspecified),inactive,inactive
CCC(C)C(=O)O[C@H]1[C@@H](O[C@H]2O[C@H](CO)[C@@H](O)[C@H](O)[C@H]2O)O[C@H](CO)[C@@H](O)[C@@H]1O (stereo partly specified),inactive,inactive
CCCCCCCCC(=O)N[C@H](CN1CCCC1)[C@H](O)c1ccc2c(c1)OCCO2,inactive,inactive
CC(C)=CCC[C@](C)(O)[C@H]1CC[C@]2(C)[C@@H]1[C@H](O)CC1[C@@]3(C)CC[C@H](O)C(C)(C)C3[C@@H](O[C@@H]3O[C@H](CO)[C@@H](O)[C@H](O)[C@H]3O[C@@H]3OC[C@@H](O)[C@H](O)[C@H]3O)C[C@]12C (stereo partly specified),inactive,inactive
O=C(O)c1ccc(O)c2ncc(N3CCCN(CCc4cccc5ccccc45)CC3)cc12,inactive,inactive
CC1C2=CC(=O)OC2(O)CC2C1C(O)CC1C(C)(CO)CCCC21C (stereo unspecified),inactive,inactive
CCC1OC(=O)C(C)CC(C)C(=O)/C(C)=C/C(C)C(=O)/C=C/C1(C)O (stereo unspecified),inactive,inactive
CC1=CC(=O)[C@H]2C(C)(C)CCC[C@]2(C)[C@@]1(O)CO,inactive,inactive
